{"source": "paper PMC4552634", "about": "“A New Set of Chemical Starting Points with Plasmodium falciparum Transmission-Blocking Potential for Antimalarial Drug Discovery” (PLoS ONE, 2015)", "note": "In all, about 13,000 compounds went through this assay and about 3,200 (25%) showed an effect of 50% or more. The list shows a part of the results."}
{"test_system": "P. falciparum stage V gametocytes", "design": "BacTiter-Glo ATP luminescence viability of purified stage V gametocytes in 384-well plates, per cent inhibition versus DMSO", "conditions": "48 h, 5 µM; inhibitor", "units": {"% Inhibition": "%"}}
{"smiles": "Cc1ccc(-c2nc3ccc(C(=O)NC4CCC(N5CCCc6ccc(C#N)cc6C5)CC4)cc3[nH]2)cc1", "note": "(stereo not shown) [TCMDC-133551]", "% Inhibition": -1.563}
{"smiles": "O=C(c1c(-c2[nH]c3ccccc3c2C(=O)C(F)(F)F)[nH]c2ccccc12)C(F)(F)F", "note": "[TCMDC-125831]", "% Inhibition": 0.8709}
{"smiles": "COc1ccc(NC(=O)/C=C/c2ccccc2Cl)cc1OCCN1CCC(N2CCCCC2)CC1", "note": "[TCMDC-140698]", "% Inhibition": -6.505}
{"smiles": "CC(Cc1ccc(OCCN2CCN(c3ccc(Cl)cc3)CC2)cc1)NCC(O)c1cccc(C(F)(F)F)c1", "note": "(stereo not drawn) [TCMDC-131530]", "% Inhibition": 29.05}
{"smiles": "CCc1c(C)nc(-n2nc(C)cc2NC(=O)C2c3ccccc3Oc3ccccc32)[nH]c1=O", "note": "[TCMDC-124932]", "% Inhibition": -24.15}
{"smiles": "N[C@@H](CCNCc1ccc(-c2cccnc2)cc1)Cc1ccc(F)c(F)c1", "note": "[TCMDC-132122]", "% Inhibition": 33.59}
{"smiles": "COc1cccc(CC(=O)N2CCC(n3c(C)nc4ccc(F)cc43)CC2)c1", "note": "[TCMDC-124792]", "% Inhibition": 80.7}
{"smiles": "CN1CCN(CC(=O)Nc2cccc(-c3ccc(-c4nc5cc(C(F)(F)F)ccc5[nH]4)s3)c2)CC1", "note": "[TCMDC-136977]", "% Inhibition": -5.014}
{"smiles": "Cc1cc(NCCc2ccccc2)nc(/N=C(\\N)Nc2cccc(F)c2)n1", "note": "[TCMDC-138373]", "% Inhibition": 55.97}
{"smiles": "O=c1cc(NCCCNCc2cc3ccc(Br)cc3s2)[nH]c2ccccc12", "note": "[TCMDC-140332]", "% Inhibition": -45.39}
{"smiles": "CN1CCC(N2CCN(Cc3cccc(-c4ccc(-c5nc6ccc(F)cc6[nH]5)cc4)c3)CC2)CC1", "note": "[TCMDC-133858]", "% Inhibition": 97.12}
{"smiles": "O=C(Nc1ccc(OC2CCN(Cc3ccc(F)cc3)CC2)c(Cl)c1)c1ccc(F)cc1", "note": "[TCMDC-133752]", "% Inhibition": 7.555}
{"smiles": "NCCC(=O)Nc1ccc(-c2cnc3[nH]cc(-c4ccc(C(=O)O)cc4)c3c2)cn1", "note": "[TCMDC-136494]", "% Inhibition": 31.68}
{"smiles": "COc1csc2cc(Br)ccc12", "note": "[TCMDC-139000]", "% Inhibition": 9.347}
{"smiles": "COc1ccc(S(=O)(=O)N(CCCN2CCN(C)CC2)Cc2csc(-c3ccc(CNCc4ccccc4)cc3)n2)cc1", "note": "[TCMDC-141599]", "% Inhibition": 65.47}
{"smiles": "C=C[C@]1(C)C[C@@H](OC(=O)CNC[C@@H](O)CN2C[C@H](c3ccnc4ccc(OC)nc34)OC2=O)[C@]2(C)[C@H](C)CC[C@]3(CCC(=O)[C@H]32)[C@@H](C)[C@@H]1O", "note": "[TCMDC-135366]", "% Inhibition": -2.122}
{"smiles": "O=S(=O)(Nc1cc2c(cc1O)CCN(C1CCC1)CC2)c1ccc(-c2ccc(F)cc2)cc1", "note": "[TCMDC-136084]", "% Inhibition": -82.22}
{"smiles": "Cc1c(CNCCCNc2nc3ccccc3[nH]2)sc(C(F)F)c1Br", "note": "[TCMDC-141323]", "% Inhibition": 13.37}
{"smiles": "COc1ccc(CNCc2ccsc2)cc1-c1ccc(S(=O)(=O)NCCN2CCCC2)c(C)c1", "note": "[TCMDC-132225]", "% Inhibition": 105.9}
{"smiles": "Cc1cccc2[nH]c(-c3cccc(-c4ccc(NC(=O)COc5ccccc5C(N)=O)cc4)c3)nc12", "note": "[TCMDC-132131]", "% Inhibition": 84.32}
{"smiles": "O=C(Nc1ccc(Oc2ccc(OC(F)(F)F)cc2)cc1)c1ccco1", "note": "[TCMDC-124049]", "% Inhibition": 6.868}
{"smiles": "CN1CCC(Oc2cc(NC(=O)Nc3ccc(-c4ccncc4)c(Cl)c3)ccc2Cl)CC1", "note": "[TCMDC-139205]", "% Inhibition": 28.36}
{"smiles": "CN(C)CCOc1cc(NC(=O)Nc2cccc([N+](=O)[O-])c2)ccc1I", "note": "[TCMDC-139158]", "% Inhibition": 11.15}
{"smiles": "Cl.c1ccc2c(Nc3ccc(OCCOCCOc4ccc(Nc5c6ccccc6nc6ccccc56)cc4)cc3)c3ccccc3nc2c1", "note": "[TCMDC-137355]", "% Inhibition": 108.9}
{"smiles": "C/C=C/COc1ccc(-c2c(C)[nH]c(C)c(Cl)c2=O)cc1", "note": "[TCMDC-134729]", "% Inhibition": 76.24}
{"smiles": "COc1ccc(NC(=O)Nc2cc(C)nc3ccccc23)cc1Cl", "note": "[TCMDC-139820]", "% Inhibition": -57.55}
{"smiles": "COc1ccc2nccc([C@@H](O)CN3CCC(NC(=O)C(=Cc4ccc(Cl)cc4Cl)c4ccc(-c5ccccc5)cc4)CC3)c2c1", "note": "[TCMDC-141109]", "% Inhibition": 17.05}
{"smiles": "Cc1onc(-c2ccccc2)c1-c1nc(NCCC(c2ccccc2)c2ccccc2)no1", "note": "[TCMDC-134203]", "% Inhibition": 3.551}
{"smiles": "O=C(/C=C/C=C/c1ccccc1)NCCCCCN1CCC(c2c[nH]c3ccccc23)CC1", "note": "[TCMDC-139216]", "% Inhibition": 106.6}
{"smiles": "O=C(NC1CC1)c1ccc(Nc2nccc(-c3c(-c4cccc(NC(=O)c5c(F)cccc5F)c4)nn4ccccc34)n2)cc1", "note": "[TCMDC-136002]", "% Inhibition": -35.37}
{"smiles": "COc1cc(NC(=O)c2nn(CCCN3CCC4(CC3)C(=O)NCN4c3ccccc3)cc2-c2ccc(Cl)c(Cl)c2)cc(OC)c1OC", "note": "[TCMDC-141726]", "% Inhibition": -40.66}
{"smiles": "COc1ccc2nc3cc(Cl)ccc3c(NCCCO)c2c1", "note": "[TCMDC-124144]", "% Inhibition": 20.12}
{"smiles": "O=C(Nc1ccsc1)Nc1cccc(-c2ccc(-c3nc4ccc(C(F)(F)F)cc4[nH]3)cc2)c1", "note": "[TCMDC-133210]", "% Inhibition": -6.282}
{"smiles": "Cc1ccc(C2CCN(CCCCNC(=O)c3ccc(NC(=O)c4ccc(Cl)cc4)cc3)CC2)c(OCC(F)(F)F)c1", "note": "[TCMDC-138572]", "% Inhibition": -14.71}
{"smiles": "Nc1nc(N)c2cc(C#Cc3ccc(-c4ccccc4)cc3)ccc2n1", "note": "[TCMDC-139006]", "% Inhibition": -7.862}
{"smiles": "COc1ccc(CNCCc2cccs2)cc1-c1cccc(S(=O)(=O)NCCN2CCCC2)c1", "note": "[TCMDC-132479]", "% Inhibition": 91.1}
{"smiles": "COc1ccccc1-c1cc(C(=O)N2CCN(S(=O)(=O)c3ccc(C)cc3)CC2)[nH]n1", "note": "[TCMDC-124398]", "% Inhibition": 19.71}
{"smiles": "CCN(CC)CCCC(C)Nc1ccnc2ccc(-c3ccccc3)cc12", "note": "(stereo not drawn) [TCMDC-123952]", "% Inhibition": 41.59}
{"smiles": "CCc1ccc(C2CCN(CCCCNC(=O)c3ccc(NC(=O)c4ccc(Cl)cc4)cc3)CC2)c(OCCO)c1", "note": "[TCMDC-138703]", "% Inhibition": 131.2}
{"smiles": "CCOC(=O)c1ccc(NC(=O)Nc2cccc(-c3ccc(-c4nc5cccc(C)c5[nH]4)s3)c2)cc1", "note": "[TCMDC-133258]", "% Inhibition": -27.38}
{"smiles": "CC1(C)Cc2c(oc3ncn(CCn4cnc5oc6c(c5c4=N)CC(C)(C)SC6)c(=N)c23)CS1", "note": "[TCMDC-125795]", "% Inhibition": -5.815}
{"smiles": "COC(=O)c1ccc(C2OC3(C(=O)c4ccccc4C3=O)C(OC)=C2Cl)cc1C(C)=O", "note": "(stereo not shown) [TCMDC-125782]", "% Inhibition": -9.104}
{"smiles": "CCOC(=O)c1ccc(NC(=O)Nc2cccc(-c3ccc(-c4nc5ccccc5[nH]4)cc3)c2)cc1", "note": "[TCMDC-133266]", "% Inhibition": -19.34}
